# Experimental data from PubChem BioAssay (Tox21).
# Inconclusive results are not listed. A number with no mark means an inactive call. Calls follow the shape of the dose curve; as a rule, active = well fitted inhibition curve with a large enough effect in the repeat runs; inconclusive = weak or mixed curves; inactive = no such curve, though single readings can be large or run the other way.
# Test: qHTS assay to identify small molecule antagonists of the estrogen related receptor (ERR) signaling pathway (AID 1224819; also: nearly all actives have a fitted effect of over 50% in size)
# Conditions: ERR reporter cell line, luciferase inhibition; series mostly up to 46.1 µM; activity change, negative = inhibition: at the top concentration
# Text: National Center for Advancing Translational Sciences [NCATS]
# NIH Chemical Genomics Center [NCGC]
# U.S. Environmental Protection Agency [EPA]
# National Institutes of Environmental Health Sciences [NIEHS]
# National Toxicology Program [NTP]
# U.S. Food and Drug Administration [FDA]
# Estrogen related receptors (ERRs), the first orphan nuclear receptors discovered, play an important role in the control of cellular energy metabolism. ERRs are required for high-energy production in response to the environmental challenges. ERR-alpha was also identified as an adverse marker for breast cancer progression; ERR-alpha-positive tumors have a poor prognosis. To screen and to identify environmental compounds that perturb the ERR signaling pathways could provide valuable information for potential therapeutic or preventive measures in the treatment of metabolic disease. For identifying ERR antagonists, ERR cell line (provided by NTP) has been used to screen LOPAC library.
# Tox21 Assay Protocol Summary:
# The ERR cells were dispensed at 2,000 cells/5 ul/well in 1536-well white plates using a Multidrop dispenser. After the assay plates were incubated at a 37 C/5% CO2 incubator for 6 hours, 23 nL of compounds dissolved in DMSO, positive and negative controls or DMSO only was transferred to the assay plate by a pin tool. The plates were incubated at 37 C for 18 hours. 4 ul/well of One-Glo reagent was added into the assay plates using a Flying Reagent Dispenser. After 30 min incubation at room temperature, the luminescence intensity in the plates was measured using a ViewLux plate reader.
# % is scaled to controls: 0 for no effect and ±100 for the full control effect.
row,SMILES,"activity change, negative = inhibition"
1,CCCN(CCC)C(=O)C(CCC(=O)O)NC(=O)c1ccccc1 (stereo not given),5.13%
2,CC1=C(CC(=O)O)c2cc(F)ccc2/C1=C\c1ccc(S(C)(=O)=O)cc1,-6.33%
3,NC/C=C/C(=O)O,2.5%
4,COc1ccccc1N1CCN(CCCNc2cc(=O)n(C)c(=O)n2C)CC1,9.88%
5,CN1CCC[C@@H]1Cc1c[nH]c2ccc(CCS(=O)(=O)c3ccccc3)cc12,-0.995%
6,CN1CCN(C2=Nc3ccccc3Oc3ccc(Cl)cc32)CC1,-13.4%
7,O=C1N(c2ccccc2)c2ccccc2C1(Cc1ccncc1)Cc1ccncc1,-6.1%
8,CNCCC(Oc1ccccc1OC)c1ccccc1 (stereo not given),5.33%
9,O=C(O)CN(CCN(CC(=O)O)CC(=O)O)CCN(CC(=O)O)CC(=O)O,5.44%
10,C[C@]12CCC(=O)C=C1CC[C@@H]1[C@@H]2CC[C@@]2(C)[C@H]1CC[C@]2(O)C(=O)CO,-22.2%
